Data published in PubChem BioAssay (Tox21).
Records with an inconclusive call do not appear. A call without a number means that no potency is given here. Values without a mark were called inactive. The source made the active and inactive calls. Calls follow the shape of the dose curve; as a rule, active = well fitted cell-killing curve with a large enough effect in the repeat runs; inconclusive = weak or mixed curves; inactive = flat fitted curve, though single readings scatter.

assay: qHTS RealTime-Glo MT Cell Viability Assay in HepG2 cells - 24 hour (AID 1224867); settings: RealTime-Glo luminescence; series mostly up to 76.8 µM; activity change, negative = cytotoxicity: at the top concentration; also: nearly all actives have a fitted effect of over 50% in size
In short: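 qHTS, HepG2, 600 cells/well, RealTime-Glo (NanoLuc + prosubstrate) added with cells; 5 h preincubation; DMSO compound addition; 37 C; luminescence at 0/8/16/24/32/40 h.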

SMILES	Potency	activity change, negative = cytotoxicity [%]
COC(C)COC(C)COC(C)CO (configuration not stated)	inactive	–
C[C@]12CCC(=O)C=C1CC[C@@H]1[C@@H]2C(=O)C[C@@]2(C)[C@H]1CC[C@]2(O)C(=O)CO	inactive	–
Cc1cccc([N+](=O)[O-])c1C	inactive	–
CCC(C)c1ccccc1O (configuration not stated)	inactive	–
O=C(c1ccccc1)c1ccccc1O	inactive	–
Brc1cc(Oc2cc(Br)c(Br)c(Br)c2Br)c(Br)c(Br)c1Br	inactive	–
CC1=CC2C3CC(C=C3C)C2C1 (configuration not stated)	inactive	–
Nc1ncn([C@@H]2O[C@H](CO)[C@@H](O)[C@H]2O)c(=O)n1	inactive	–
OC(CCl)CCl	inactive	–
CCC(C)CO (configuration not stated)	inactive	–
Cc1ccc2c(n1)Oc1ccc(C(C)C(=O)OCC(=O)N(C)C)cc1C2 (configuration not stated)	inactive	–
O=C(/C=C/c1ccccc1)OCc1ccccc1	inactive	–
C#C[C@]1(O)CC[C@H]2[C@@H]3CCc4cc(OC)ccc4[C@H]3CC[C@@]21C	inactive	–
Cc1cccc(N(C)C(=S)Oc2ccc3ccccc3c2)c1	inactive	–
CC(C(=O)O)c1cccc(C(=O)c2ccccc2)c1 (configuration not stated)	inactive	–
Cc1c(OCC(F)(F)F)ccnc1CS(=O)c1nc2ccccc2[nH]1 (configuration not stated)	inactive	–
Clc1nc(Cl)c(Cl)c(Cl)c1Cl	inactive	–
Cn1cnc([N+](=O)[O-])c1Sc1ncnc2nc[nH]c12	inactive	–
O=C(Nc1ccc(Cl)cc1)Nc1ccc(Cl)c(Cl)c1	–	-22.7
O=CCc1ccccc1	inactive	–
OC1CCCCCCCCCCC1	inactive	–
OC[C@H]1O[C@@H]2O[C@H]3[C@H](O)[C@@H](O)[C@@H](O[C@H]4[C@H](O)[C@@H](O)[C@@H](O[C@H]5[C@H](O)[C@@H](O)[C@@H](O[C@H]6[C@H](O)[C@@H](O)[C@@H](O[C@H]7[C@H](O)[C@@H](O)[C@@H](O[C@H]8[C@H](O)[C@@H](O)[C@@H](O[C@H]1[C@H](O)[C@H]2O)O[C@@H]8CO)O[C@@H]7CO)O[C@@H]6CO)O[C@@H]5CO)O[C@@H]4CO)O[C@@H]3CO	inactive	–
